Growth data for 40 compounds are collected here from PubChem BioAssay (NCI).

Molecules are shown by their SMILES. The panel holds about 83,000 compounds, 20% with a hit somewhere; the sample as a whole holds those more often.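 Single-dose data. Exposure time 48 hours. Values below 10 considered active.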 Calls of active or inactive are those of the source.

The assay relates to MDA-MB-468 breast. As to the kind of experiment: NCI-60 one-dose screen, 48 h (100 = growth as untreated, 0 = no growth, -100 = all killed). Conditions: 10 µM unless noted.
`O=[N+]([O-])c1ccc(N/N=C/C2CCCCCC2)c([N+](=O)[O-])c1`: the growth was 86.4% (inactive).

Take `C#Cc1cccc(NC(=O)c2cccc(NC(=O)CCl)c2)c1`: the growth was -52.7% [8.25 µM] (active).

`COc1cc([N+](=O)[O-])c2ncccc2c1O`: the growth is 95.1% (inactive).

As for `Cc1nn(-c2nc3ccccc3[nH]2)c2c1C(c1ccc(OCC(N)=O)cc1)CC(=O)N2` (stereo not given), the growth was 108% (inactive).

With `O=C(NCCNc1nccc(Nc2ccc(S(=O)(=O)Nc3ccccn3)cc2)n1)c1cccc([N+](=O)[O-])c1`, the growth was 105% (inactive).

Turning to `COc1ccc(-c2csc(NC(=O)N3CCN(c4cc5c(cc4F)c(=O)c(C(=O)O)cn5C4CC4)CC3)n2)cc1`, the growth was -2.96% (active).

For `CCCCCCCCCCCCNC(=O)[C@H]1CSC(c2ccsc2)N1` (stereo not given in full), the growth is -74.1% (active).

Regarding `Cn1cc(-c2nc(-c3c[nH]c4ccncc34)cs2)c2ccccc21`, the growth was -12.2% (active).

For `COc1ccc2sc3c(NCCO)nc4ccccc4c3c(=O)c2c1`, the growth is 109% (inactive).

For `O=C(c1ccc(Nc2nccc(NCCCNc3ccnc4cc(Cl)ccc34)n2)cc1)N1CCCCC1`, the growth was 29.5% (inactive).

For the compound `COc1cc(C(=O)CCCl)ccc1O`, the growth was 94.7% (inactive).

Take `CC(C)=CC[C@@H]1CC2(CC=C(C)C)C(=O)C(OC3(C(=O)c4ccccc4)C(=O)C4(CC=C(C)C)C[C@@H](CC=C(C)C)C(C)(C)C(CC=C(C)C)(C4=O)C3=O)(C(=O)c3ccccc3)C(=O)C(CC=C(C)C)(C2=O)C1(C)C` (stereo not given in full): the growth is -6.87% (active).

For the compound `COc1c(CNC(=O)CCl)cc2[nH]c(C)cc2c1CNC(=O)CCl`, the growth is 53.4% (inactive).

On to `COc1ccccc1Nc1nnc(-c2ccc(Cl)cc2)o1`, for which the growth is 14% (inactive).

On to `O=C(/C=C/c1ccc2ccccc2c1)Nc1ncc(Cc2ccccc2)s1`, for which the growth was 64% (inactive).

As to `NCC(O)C(O)C(O)C(O)CO` (stereo not given), the growth was 98.7% (inactive).

Consider `COc1ccc(/C(C)=C(/c2ccc(OCCCN(C)C)cc2)c2ccc(OC(=O)c3ccccc3)cc2)cc1`, for which the growth is 94.9% (inactive).

`Nc1nc(=S)c2[nH]cnc2[nH]1`: the growth is -13.1% (active).

As to `c1ccc(-c2[nH]c3ccccc3c2-c2ccccc2)cc1`, the growth is 84.1% (inactive).

As for `COc1cc2nc3cc([N+](=O)[O-])ccc3c(NCCNCC(C)O)c2cc1OC` (stereo not given), the growth is -45.6% (active).

Consider `C#CCC(C)(O)/C=C/C1=C(C)CCCC1(C)C` (stereo not given), for which the growth is 87.3% (inactive).

Take `C=C(C)[C@@H]1CC[C@]2(C=O)CC[C@]3(C)[C@H](CC[C@@H]4[C@@]5(C)C/C(=C/c6cccnc6)C(=O)C(C)(C)[C@@H]5CC[C@]43C)[C@@H]12`: the growth was 80.4% (inactive).

Turning to `N#C/C(=C\c1ccc([N+](=O)[O-])cc1)n1nnc2cc(F)c(F)cc21`, the growth was -40% (active).

Regarding `COc1ccc2sc(NC(=O)CCCCCCNC(=O)C(O)(O)C(F)(F)F)nc2c1`, the growth was -11.7% (active).

With `Clc1ccc(Cn2cc(-c3nc4ccc(Br)nc4n3Cc3ccc(Cl)cc3)c3cccnc32)cc1`, the growth is 60.7% (inactive).

On to `O=c1c2ccccc2nc(COc2ccccc2)n1/N=C/C=C/c1ccccc1`, for which the growth was 89.1% (inactive).

On to `C=C[C@]1(C)C=C2C(=O)[C@@]3(O)OC[C@@]4(CCCC(C)(C)C43O)C2(O)C(O)C1` (stereo not given in full), for which the growth is -18.7% (active).

In the case of `Nc1nc(Cl)cc(Cl)n1`, the growth is 99.4% (inactive).

In the case of `CSCC[C@@H]1C(=O)N(C)[C@H](C(C)(C)C)N1C(=O)c1ccccc1`, the growth was 105% (inactive).

Regarding `O=C1/C(=C/c2ccccc2O)CC/C1=C\c1ccccc1O`, the growth is 34.3% (inactive).

For the compound `C#Cc1nc(C(=O)NCCCCCCC(=O)NO)cs1`, the growth is -33.8% (active).

With `Nc1ccc2c(O)cc(S(=O)(=O)O)cc2c1`, the growth is 110% (inactive).

With `CCOc1cccc(/C=N/NC(=O)Cc2ccc(Nc3ccnc(C(F)(F)F)c3)cc2)c1O`, the growth is 1.86% (active).

For `CC(=O)Nc1ccc(-c2ccc3c(c2)NC(=O)/C3=C\c2ccc[nH]2)cc1`, the growth was -7.08% (active).

`O=C1[C@H]2Cc3c([nH]c4ccccc34)[C@@H](c3ccc(Cl)cc3)N2C(=O)CN1C1CCN(Cc2c(Cl)cccc2Cl)CC1`: the growth was 98.3% (inactive).

`Cc1nn(-c2ccccc2)c(N2CCOCC2)c1-c1nc2ccc([N+](=O)[O-])cc2[nH]1`: the growth is 94.3% (inactive).

With `CC/C=C\C[C@H]1C/C=C2/C(=O)C=C[C@H]2C/C=C\CCCC(=O)O1`, the growth was 31.7% (inactive).

Turning to `COc1ccc(CCN2C(=O)CCC3=C2CCCC3=O)cc1OC`, the growth is 105% (inactive).

Take `O=C(c1nc2ccccc2[nH]1)C1C(c2ccc(Br)cc2)C2CC3CCCC[C@H]3N2[C@@]12C(=O)Nc1cc(Cl)ccc12` (stereo not given in full): the growth was 12.5% (inactive).

As to `Nc1n[nH]c(=S)n1-c1ccc(Cl)cc1`, the growth is 97.5% (inactive).
